# PubChem BioAssay
# Active and inactive are the calls of the source.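 The calls were made as follows: active = compounds whose cell count with miR-34 switched on is under 0.7 times the count with it off; inactive = the rest.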
# Assay: sensitizers of A549 cells to miR-34 induction, primary screen, imaging, A549 dox-inducible miR-34, nuclei and caspase counts (AID 1347080); also: test concentration not given here
# Conditions: A549 miR-34 inducible, Hoechst nuclei count, 48 h
# [1] = stronger effect = lower value, cell number ratio, induced over uninduced
# [2] = measured here: relative caspase fold change +Dox/-Dox
# [3] = measured here: total cells with miR-34 induction, stronger effect = lower value
# [4] = measured here: total cells without miR-34 induction
SMILES,fold change [1],fold change [2],cell count [3],cell count [4]
CCCCCCCC/C=C\CCCCCCCCCCCC(N)=O,1.07 (inactive),0.823,6240,5820
CCCCCCCCCCCCC/C=C/[C@@H](O)[C@H](CO)NC(=O)CCCCC,0.988 (inactive),0.834,5840,5910
CCCCC(C)(C)[C@H](O)/C=C/[C@H]1[C@H](O)CC(=O)[C@@H]1CCCCCCC(=O)O,0.94 (inactive),1.17,5660,6020
O=C(CCC/C=C\C[C@@H]1[C@@H](/C=C/[C@@H](O)CCc2ccccc2)[C@H](O)C[C@@H]1O)NC(CO)CO,0.978 (inactive),1.15,5210,5330
CCCCC[C@H](O)/C=C/[C@@H]1[C@@H](C/C=C\CCCC(=O)OC(C)C)[C@@H](O)C[C@H]1O,0.994 (inactive),1.14,5380,5420
C=CC[C@@H]1/C=C(\C)C[C@@H](C)C[C@H](OC)[C@H]2O[C@@](O)(C(=O)C(=O)N3CCCC[C@H]3C(=O)O[C@H](/C(C)=C/[C@@H]3CC[C@@H](O)[C@H](OC)C3)[C@H](C)[C@@H](O)CC1=O)[C@H](C)C[C@@H]2OC,0.908 (inactive),0.315,5040,5550
CC(C)OC(=O)CCC/C=C\C[C@@H]1[C@@H](/C=C/C(F)(F)COc2ccccc2)[C@H](O)C[C@@H]1O,1.05 (inactive),0.899,5900,5630
CCCCCCCCCCCCCCCCCCCCCCCC(=O)NCCS(=O)(=O)O,0.987 (inactive),0.331,5520,5600
CCCC[C@H](C)C[C@H](O)/C=C/[C@@H]1[C@@H](CCCCCCC(=O)O)[C@@H](O)C[C@H]1O,0.931 (inactive),1.78,5490,5900
O=C(O)CCC/C=C\C[C@@H]1[C@@H](/C=C/[C@H](O)COc2cccc(C(F)(F)F)c2)[C@H](O)C[C@@H]1O,1.06 (inactive),0.987,6230,5890
CCCCC/C=C\C/C=C\C/C=C\CCCCC(=O)OC,1.06 (inactive),0.952,6900,6530
O=C(O)CCCCCC[C@@H]1[C@@H](CC[C@@H](O)CCc2cccc(C(F)(F)F)c2)[C@H](O)C[C@@H]1O,1.13 (inactive),1.38,6150,5440
CC/C(=C\C(=N/O)C(N)=O)C(C)[N+](=O)[O-] (stereo unspecified),1.05 (inactive),1.1,6540,6230
O=C(O)CCC/C=C\C[C@@H]1[C@@H](/C=C/C(=O)COc2cccc(C(F)(F)F)c2)[C@H](O)C[C@@H]1O,0.949 (inactive),0.381,6020,6340
CCCCCC(=O)CC[C@@H]1[C@@H](CCCCCCC(=O)O)[C@@H](O)C[C@H]1O,0.953 (inactive),1.23,6140,6450
CC/C=C/C[C@H](O)/C=C/[C@H]1[C@H](O)CC(=O)[C@@H]1C/C=C\CCCC(=O)O,0.915 (inactive),1.46,5700,6230
CCCCCCCCC#CCCCCCCCC(=O)c1nc2ncccc2o1,1.03 (inactive),1.11,6180,5990
CCCCCCCCCCCCCCCCOC[C@@H](O)COP(=O)(O)O,0.944 (inactive),0.298,5730,6070
CC(=O)[C@H]1[C@H](C#N)C[C@H]2[C@@H]3CC=C4C[C@@H](O)CC[C@]4(C)[C@H]3CC[C@@]21C,1.01 (inactive),1.04,5370,5300
CCCCC[C@@H](O)/C=C/[C@@H]1[C@@H](C/C=C\CCCC(=O)O)[C@@H](O)C[C@H]1O,0.977 (inactive),1.24,5960,6100

SMILES,fold change [1],fold change [2],cell count [3],cell count [4]
CCCCC/C=C/C=C1/C=CC(=O)[C@@H]1C/C=C\CCCC(=O)O,0.952 (inactive),1.85,5680,5960
CCCCC[C@H](O)/C=C/[C@@H]1[C@@H](C/C=C\CCCC(=O)OC)[C@@H](O)C[C@H]1O,0.963 (inactive),1.19,5860,6080
c1ccc2c(NCCCCCCCNc3c4c(nc5ccccc35)CCCC4)c3c(nc2c1)CCCC3,1.06 (inactive),0.663,4480,4230
CS(=O)(=O)NC(=O)CCCCCCCCCC=C(Br)Br,0.853 (inactive),1.19,4860,5700
CCCCCCCCCCCCCCCCOC[C@@H](CO)SC(C)=O,1.02 (inactive),0.6,5400,5270
CCCCC/C=C/C=C1/C(=O)C[C@H](O)[C@@H]1C/C=C\CCCC(=O)O,1.04 (inactive),1.03,6090,5880
CCCCC/C=C\C/C=C\C/C=C\C/C=C\CCCC(=O)Oc1ccc2ccc(=O)oc2c1,0.939 (inactive),0.946,5890,6270
CCCCC/C=C\C/C=C\CCCCCCCC(=O)OC[C@H](O)CO,0.698 (active),0.477,4490,6430
CCCCC/C=C\C=C\[C@H](O)CCCCCCCC(=O)O,1.01 (inactive),1.02,5810,5740
CCCCC/C=C\C/C=C\C/C=C\CCCCCCC(=O)OCC,1.05 (inactive),0.794,6480,6160
CC(C)OC(=O)CCC/C=C\C[C@@H]1[C@@H](/C=C/[C@H](O)C2Cc3ccccc3C2)[C@@H](F)C[C@@H]1O,0.981 (inactive),2.25,5350,5450
CCC(C)(C)C(=O)C(=O)N1CCCC[C@H]1C(=O)O[C@H](CCc1ccc(OC)c(OC)c1)c1cccc(N)c1,0.702 (inactive),0.49,4270,6080
CC/C=C\C/C=C\C/C=C\C/C=C\CCCCC(=O)OCC,1.03 (inactive),1.28,5830,5650
C#CCOc1ccccc1CCCCCC(=O)NS(C)(=O)=O,0.952 (inactive),0.875,5890,6190
O=C(O)CCC/C=C\C[C@H]1C(=O)C=C[C@@H]1/C=C/[C@@H](O)CCc1ccccc1,0.944 (inactive),0.959,5880,6220
CCCCCCCCCCCSCC(=O)O,1.05 (inactive),1.04,6160,5890
CCCCC[C@@](C)(O)/C=C/[C@@H]1C(C/C=C\CCCC(=O)O)[C@@H](O)C[C@H]1O (stereo partly specified),0.939 (inactive),1.76,6110,6510
CCCCCC(=O)CC[C@H]1[C@H](O)CC(=O)[C@@H]1C/C=C\CCCC(=O)O,0.975 (inactive),1.25,6140,6290
C/C=C/C[C@@H](C)[C@@H](O)[C@H]1C(=O)N[C@@H](CC)C(=O)N(C)CC(=O)N(C)[C@@H](CC(C)C)C(=O)N[C@@H](C(C)C)C(=O)N(C)[C@@H](CC(C)C)C(=O)N[C@@H](C)C(=O)NC(C)C(=O)N(C)[C@@H](CC(C)C)C(=O)N(C)[C@@H](CC(C)C)C(=O)N(C)[C@@H](C(C)C)C(=O)N1C (stereo partly specified),1.02 (inactive),1.6,2270,2230
CCCCCCCCCCCCCCCCOC[C@H](COP(=O)([O-])OCC[N+](C)(C)C)OC(=O)CCCCCCCC(=O)O,0.862 (inactive),0.772,4600,5340

SMILES,fold change [1],fold change [2],cell count [3],cell count [4]
NC(=O)CCC/C=C\C[C@@H]1[C@@H](/C=C/[C@@H](O)CCc2ccccc2)[C@H](O)C[C@@H]1O,0.961 (inactive),1.58,6210,6460
CCCCCCCCCC(=O)NC(CN1CCOCC1)C(O)c1ccccc1 (stereo unspecified),1.03 (inactive),0.968,5830,5670
CCCCC[C@H](O)/C=C/[C@H]1CC[C@H](O)[C@@H]1CCCCCCC(=O)O,0.966 (inactive),1.33,6200,6420
CCCC[C@H](C)C[C@H](O)/C=C/[C@H]1[C@H](O)CC(=O)[C@@H]1CCCCC(CC(=O)O)OC (stereo partly specified),0.949 (inactive),0.824,5200,5480
CCCCCC(=O)/C=C/[C@@H]1[C@@H](CCCCCCC(=O)O)[C@@H](O)C[C@H]1O,1.03 (inactive),1.29,5670,5520
C=C(N)N[C@@H](CCC(=O)O)C(=O)O,0.873 (inactive),0.849,8430,9660
CCCCCC(=O)CC[C@@H]1[C@@H](C/C=C\CCCC(=O)OC(C)C)[C@@H](O)C[C@H]1O,0.977 (inactive),1.56,6190,6330
CO[C@H]1CC(O[C@@H]2/C(C)=C/C[C@@H]3C[C@@H](C[C@]4(C=C[C@H](C)[C@@H](C5CCCCC5)O4)O3)OC(=O)[C@@H]3C=C(C)[C@@H](O)[C@H]4OC/C(=C\C=C\[C@@H]2C)[C@]43O)O[C@@H](C)C1O[C@H]1C[C@H](OC)[C@@H](O)[C@H](C)O1 (stereo partly specified),0.703 (inactive),1.24,405,576
C[C@@H]1CC[C@H]2[C@@H](C)C(O)O[C@@H]3OC4(C)CC[C@@H]1[C@]32OO4 (stereo partly specified),0.843 (inactive),0.767,3740,4440
CC/C=C\C/C=C\C/C=C\CCCCCCCC(=O)NCCO,1.05 (inactive),0.865,5950,5670
O=C1O/C(=C/Br)CC[C@H]1c1cccc2ccccc12,1.14 (inactive),0.781,3970,3470
C[C@@H](C(=O)O)c1ccc(-c2ccccc2)c(F)c1,0.967 (inactive),0.615,6150,6360
O=C(/C=C/c1cccc(C(=O)NO)c1)NO,0.962 (inactive),1.09,4750,4940
CCCCC[C@H](O)/C=C/[C@@H]1[C@@H](CCCCCCC(=O)O)[C@H](O)C[C@H]1O,0.962 (inactive),1.22,6020,6250
CCCCCCCCCCCCCCCCCC(=O)NCCS(=O)(=O)O,1.11 (inactive),0.61,6120,5530
C[C@]12CC[C@@H]3c4cc(O)c(O)cc4CC[C@H]3[C@@H]1CC[C@@H]2O,0.847 (inactive),2.78,5010,5920
CCCCC/C=C\C=C\CCCCCCCCC(=O)O,1.07 (inactive),1.02,5840,5480
CCCCc1ccc(N=CNO)c(C)c1,1.01 (inactive),0.762,6020,5950
O=Cc1cccc2[nH]ccc12,1.14 (inactive),0.821,6070,5350
